Pf growth 96h: inhibits malaria parasite growth, 96 h; P. falciparum luciferase reporter growth, 96 h; Potency, µM (titrated, usually from 28.7 µM), most hits filed as inhibitors; hit rate 6.9% among 320,000; AID 504834
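Two parasite generations (96 h, 37 C, 5% CO2) of compound exposure in infected erythrocytes (0.05% parasitemia, 2% hematocrit). Luciferase-reporter P. falciparum; decreased luminescence indicates inhibited growth, aimed at apicoplast-acting delayed death.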
Pf growth 48h: P. falciparum growth inhibition at 48 hours (one generation); P. falciparum luciferase growth in erythrocytes, 48 h; Potency, µM (highest dose often 28.7 µM), hits mostly inhibitors; hit rate 5.9% among 310,000
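Firefly luciferase activity from engineered P. falciparum reports growth; inhibitors lower the luminescent signal. Cultures contained 2% hematocrit erythrocytes at 0.1% final parasitemia.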
Giardia FBPA inh: blocks Giardia fructose-bisphosphate aldolase activity | AID 2451 | A8B2U2 | purified Giardia FBPA | hit rate 0.71% among 290,000 | Potency, µM (top dose mostly 59.6 µM), actives largely listed as inhibitors; further: nearly all actives have a fitted effect of over 55% in size
Target sequence (A8B2U2 whole entry, looked up): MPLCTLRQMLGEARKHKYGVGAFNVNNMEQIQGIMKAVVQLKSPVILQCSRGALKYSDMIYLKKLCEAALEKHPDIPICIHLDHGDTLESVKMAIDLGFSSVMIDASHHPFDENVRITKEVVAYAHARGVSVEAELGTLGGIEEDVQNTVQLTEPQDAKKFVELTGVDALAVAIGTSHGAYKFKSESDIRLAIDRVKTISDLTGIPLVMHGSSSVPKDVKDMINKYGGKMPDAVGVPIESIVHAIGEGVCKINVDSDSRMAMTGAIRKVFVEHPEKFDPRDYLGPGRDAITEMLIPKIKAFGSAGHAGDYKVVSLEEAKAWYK
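40 nM FBPA preincubated 10 min at RT with compound (up to 57.5 uM final), then substrate plus GAPDH/TPI/NAD/arsenate coupling and diaphorase/resazurin added. Fluorescence read after 20 min at RT, 525/598 nm.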
HCMV inh: blocks human cytomegalovirus replication; HFF cells, HCMV-luciferase reporter, 72 h; active compounds read low; activity change, negative = inhibition, % at 57.5 µM; hit rate 4.5% among 410,000; AID 1259415; in the data active means activity change below about -60%; inconclusive means no clear call, values can overlap the other calls; inactive means above about -39%
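Two-dose cell screen: HFF monolayers treated with compounds and infected with luciferase-expressing HCMV at 1 PFU/cell, 72 h at 37C, then lysed for luciferase measurement.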
Sm TGR inh: S. mansoni TGR enzyme inhibition. Q962Y6. purified TGR, DTNB reduction, TNB absorbance 405 nm. Potency, µM (highest dose often 114 µM), most hits filed as inhibitors. hit rate 3% among 360,000. AID 485364; further: nearly all actives have a fitted effect of over 60% in size
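First, TGR (20 nM dispensed) and NADPH were mixed with compound. Second, a 15 min room-temperature incubation followed. Third, further NADPH and then DTNB were added to start the reaction. Finally, TNB absorbance was monitored kinetically.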
Each line names hits and unclear results; the compound was inactive in the other large screens. Rows were chosen to be rich in hits. Some 14% of all compounds tested hit in one or more screens of this group. Unless noted, the call rests on the fitted dose curve; in most records, active means well fitted curve in the direction sought with a large enough effect; inconclusive means small, poorly fitted or top-dose-only effect, or another doubt; inactive means no such curve, though single readings can be large; an effect the other way counts as inactive or inconclusive.

CN(C)CCN(Cc1ccco1)C(=O)c1cc2c(s1)-c1ccccc1OC2	HCMV inh inconclusive (no result: Pf growth 96h, Pf growth 48h, Giardia FBPA inh)
CCCCNC(=O)c1ccc(CS(=O)(=O)Cc2ccccc2F)o1	none
Cc1n[nH]c(=S)n1/N=C/c1cccc(OCc2ccccc2)c1	Pf growth 48h 2.6µM (no result: Sm TGR inh)
CCOC(=O)C1=C(c2ccccc2)OC(N)=C(C#N)C1c1ccc(Cl)s1 (centres undefined)	Sm TGR inh inconclusive
Cc1ccc(S(=O)(=O)N/N=C\c2ccc([N+](=O)[O-])o2)cc1C	Pf growth 96h 4.15µM (no result: Giardia FBPA inh)
Cc1ccc(/C=C/C(=O)O)cc1S(=O)(=O)Nc1ccccc1C(=O)O	Pf growth 96h 10µM, Sm TGR inh inconclusive
CC#CC(=O)N[C@H]1CC[C@@]23CCCN2C(=O)CCC[C@H]3[C@H]1Cc1ccccc1	none (no result: Pf growth 96h, Pf growth 48h, Giardia FBPA inh, Sm TGR inh)
CC(=O)Nc1ccc(/C(C)=N/Nc2nc(Nc3cccc4ccccc34)nc(N3CCOCC3)n2)cc1	Pf growth 96h inconclusive, Pf growth 48h 13µM, HCMV inh -62
CCn1c(SCC(=O)N/N=C(/C)c2ccncc2)nc2ccccc21	Pf growth 96h inconclusive
CC(C)OC(=O)[C@@H]1CC[C@H](C)[C@@H](CCC[C@@H]2C[C@@H](O)C[C@H](CC#N)O2)O1	none (no result: Pf growth 96h, Pf growth 48h, HCMV inh, Sm TGR inh)
COc1cc(C(=O)Nc2nc3ccccc3s2)ccc1OCc1c(C)noc1C	Pf growth 96h inconclusive, Pf growth 48h 12µM
CC(=O)Nc1ccc(NC(=O)C(NS(=O)(=O)c2ccc(Br)s2)c2ccccc2)cc1 (centres undefined)	none (no result: Pf growth 96h, Pf growth 48h, Giardia FBPA inh)
Cc1cccc(S(=O)Cc2ccc(C(=O)N3CCOCC3)o2)c1 (centres undefined)	Pf growth 96h inconclusive, Sm TGR inh 44.7µM (no result: Giardia FBPA inh)
O=C(COc1ccc2ccc(=O)oc2c1)NC1CCCC1	Pf growth 96h inconclusive, HCMV inh -62 (no result: Giardia FBPA inh)
C=CCOC(=O)N[C@@H](CCc1ccccc1)C(C(C)=O)C(C)=O	none (no result: Pf growth 96h, Pf growth 48h, HCMV inh, Sm TGR inh)
COc1ccc(N/C=C/C(=O)c2cc(OC)c(OC)c(OC)c2)cc1	HCMV inh -80.1
O=C1c2cccc3c(N4CCCCC4)ccc(c23)C(=O)N1CCO	Pf growth 96h inconclusive
COC(=O)N1C(=O)[C@](Cc2ccccc2)(c2ccccc2)N1C(=O)OC	Sm TGR inh 3.5µM
COc1cccc(NC(=O)CN(c2cccc(OC)c2)S(C)(=O)=O)c1	none
Cc1cc(C)cc(-n2c(C)cc(C(=S)N3CCOCC3)c2C)c1	Pf growth 48h 12µM
CCOc1ccc(CCNC(=O)COC(=O)c2cc([N+](=O)[O-])ccc2N2CCOCC2)cc1OCC	Pf growth 96h 9.3µM, Pf growth 48h inconclusive (no result: Giardia FBPA inh)
O=C(COc1ccccc1C(=O)NCc1ccccc1)Nc1ccccc1	Pf growth 48h inconclusive (no result: Giardia FBPA inh)
COc1ccc(N2CCN(C(=O)c3ccc(CS(=O)c4cccc(Cl)c4)o3)CC2)cc1 (centres undefined)	HCMV inh -73.1 (no result: Pf growth 96h, Pf growth 48h, Giardia FBPA inh, Sm TGR inh)
COc1ccc(C2=NN(C(=O)CN3CCCC3)C(c3ccc(OC)cc3)C2)cc1 (centres undefined)	Pf growth 96h inconclusive, Pf growth 48h inconclusive
O=C(NCCCN1CCOCC1)c1sc2cc(Cl)ccc2c1Cl	none
COc1ccccc1NC(=O)COc1ccc(C(=O)NCc2ccccc2)cc1OC	Pf growth 96h inconclusive, Pf growth 48h 13.1µM (no result: Giardia FBPA inh)
CCCC(=O)N/C(N)=N/c1nc(C)c2cc(C)ccc2n1	Pf growth 96h 2.6µM, Pf growth 48h 2.6µM
CCOc1ccc(S(=O)(=O)n2cnc3cc(C)c(C)cc32)cc1	HCMV inh -86
C#CCOCCOCCOCCNc1nc(N2CCN(C(=O)CCCCCCCCCCNC(=O)[C@H](CCC(=O)O)n3cc(CCCCCN)nn3)CC2)nc(N2CCN(C(=O)CCCCCCCCCCNC(=O)[C@@H]([C@H](C)O)n3cc(C)nn3)CC2)n1	Pf growth 96h inconclusive, Pf growth 48h 3.3µM (no result: Giardia FBPA inh, HCMV inh)
CC1(C2CC2)NC(=O)N(CC(=O)N2CCN(c3ccccc3Cl)CC2)C1=O (centres undefined)	none (no result: Giardia FBPA inh)
O=C(NCCc1ccc(Cl)cc1)c1ccc(Nc2nc3ccccc3n3nnnc23)cc1	none (no result: Pf growth 96h, Pf growth 48h, Giardia FBPA inh)
CC(=O)c1ccc(S(=O)(=O)N2CCN(C(=O)c3ccc(COc4ccccc4)o3)CC2)cc1	Pf growth 96h inconclusive, Pf growth 48h inconclusive, HCMV inh -60.6 (no result: Giardia FBPA inh)
COc1ccc(CNCc2ccncc2)cc1OC	Pf growth 96h 10.4µM, Pf growth 48h inconclusive, Giardia FBPA inh inconclusive
Cc1c(C(=O)NCc2cccnc2)oc2ccc(S(=O)(=O)N3CCCCC3)cc12	Pf growth 96h inconclusive, Pf growth 48h 5.2µM, HCMV inh -83
Cc1cc(C(=O)Cn2ncc(Cl)c(Cl)c2=O)c(C)n1CC(F)(F)F	Pf growth 96h inconclusive, HCMV inh -100, Sm TGR inh 45µM
